Test results from PubChem BioAssay (NCATS).
Inconclusive results are not listed. Active and inactive are the calls of the source. The call rests on the fitted dose curve; in most records, active means well fitted curve in the direction sought with a large enough effect; inconclusive means small, poorly fitted or top-dose-only effect, or another doubt; inactive means no such curve, though single readings can be large; an effect the other way counts as inactive or inconclusive.

How the values were obtained:
[1] = target: Beta-2 adrenergic receptor (Homo sapiens) (UniProt P07550); experiment: qHTS validation assay of beta-arrestin-biased ligands of beta2-adrenergic receptor (AID 485366); details: cell-based beta-arrestin recruitment to ADRB2, qHTS; series mostly up to 46.1 µM
Procedure, shortened: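 Tango cells expressing recombinant beta2-AR and beta-arrestin with tTA-driven luciferase, in DMEM with 1% FBS. Compounds were titrated up to 46 microM for 18 hr at 37 degrees C. Luminescence was read 15 min after substrate; curves were fitted and class-assigned.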

[2] = target: Thioredoxin reductase 1, cytoplasmic (Rattus norvegicus) (UniProt O89049); experiment: qHTS Assay for Substrates of Mammalian Selenoprotein Thioredoxin Reductase 1 (TrxR1) (AID 488772); details: purified TrxR1, NADPH consumption substrate assay; series mostly up to 57.1 µM;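 further: NADPH fluorescence in the first read after selenite addition and not the 8 min delta; a drop in NADPH fluorescence below the no-compound background marks a TrxR1 substrate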
Procedure, shortened: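 Quantitative HTS in Tris-HCl buffer at pH 7.5 with EDTA and Tween-20, using rat TrxR1, 400 uM NADPH and 400 uM selenite (final). A fall in initial NADPH fluorescence relative to background marked substrate behaviour.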

[3] = target: Thioredoxin reductase 1, cytoplasmic (Rattus norvegicus) (UniProt O89049); experiment: qHTS Assay for Inhibitors of Mammalian Selenoprotein Thioredoxin Reductase 1 (TrxR1) (AID 488773); details: purified TrxR1 enzyme activity; Potency: inhibition; series mostly up to 57.1 µM;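 further: drop in NADPH fluorescence over an 8 min run after selenite addition; nearly all actives have a fitted effect of over 40% in size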
Procedure, shortened: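 Steps: enzyme (90 nM) plus NADPH (400 uM final), 5 min at ~22 deg C; compound added, 15 min; selenite (400 uM final) added; fluorescence followed for 8 min. Concentration-response curves derived from the normalized delta values.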

[4] = target: Flap endonuclease 1 (Homo sapiens) (UniProt P39748); experiment: qHTS Validation Assay for the Inhibitors of Human Flap endonuclease 1 (FEN1) (AID 488816); details: FEN1 nuclease activity, fluorogenic DNA substrate; series mostly up to 57.1 µM
Procedure, shortened: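 Readings taken at 0 and 15 min after starting the reaction with 50 nM (final) substrate supplied the signal. Compounds had first sat with 10 nM FEN1 reagent for 15 min at room temperature. Values come from Hill-equation concentration-response fits.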

[5] = target: M-phase phosphoprotein 8 (Homo sapiens) (UniProt Q99549); experiment: qHTS Validation Assay for Inhibitors for MPP8 Chromodomain Interactions with Methylated Histone Tails (AID 488949); details: AlphaScreen MPP8 binding to H3K9me3 peptide; series mostly up to 57.1 µM;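 further: AlphaScreen signal from MPP8 chromodomain bound to biotinylated H3K9me3 peptide; top concentration of the series differs between compounds; nearly all actives have a fitted effect of over 55% in size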
Procedure, shortened: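 Disruption of the preformed MPP8–trimethyl-H3K9 peptide complex (both 50 nM, 30 min, RT) is measured after 30 min compound exposure, using AlphaScreen proximity beads; aurintricarboxylic acid titration serves as plate control.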

[6] = Quantitative high throughput screen for delayed death inhibitors of the malarial parasite plastid, 96 hour incubation (AID 488745); details: Plasmodium falciparum growth; series mostly up to 28.7 µM; further: nearly all actives have a fitted effect of over 70% in size
Procedure, shortened: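 P. falciparum carrying an integrated firefly luciferase reporter, grown in erythrocytes (2% hematocrit, 0.1% parasitemia final) in RPMI 1640/0.5% Albumax, was exposed to compound for 96 h (two generations) at 37 C, 5% CO2. Luminescence decrease indicated growth inhibition.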

[7] = target: Methanococcus maripaludis chaperonin (MmCpn) (UniProt Q6LX38); experiment: High-Throughput Screening for Modulators of Cytosolic Chaperonin Activity: MmCpn Primary Screen (AID 488978); details: Purified MmCpn ATPase activity, ADP HTRF detection, 10 min; series mostly up to 76.9 µM;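 further: 50 nM MmCpn enzyme hydrolysing 30 µM ATP at 37 °C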
Procedure, shortened: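 Measures ATPase turnover of the M. maripaludis chaperonin (50 nM final) against 30 uM ATP over 10 min at 37C, with compound added 5 min beforehand at room temperature. ADP is quantified by HTRF immunodetection.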

[8] = target: Chromobox protein homolog 1 (Homo sapiens) (UniProt P83916); experiment: qHTS Validation Assay for Inhibitors of HP1-beta Chromodomain Interactions with Methylated Histone Tails (AID 488953); details: HP1-beta chromodomain / methylated histone peptide binding assay; series mostly up to 114 µM;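 further: loss of AlphaScreen luminescence from HP1-beta binding biotinylated H3K9me3 peptide; nearly all actives have a fitted effect of over 50% in size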
Procedure, shortened: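 HP1-beta (50 nM) was preincubated 30 min at room temperature with biotinylated H3(1-18)K9me3 peptide (50 nM) in PBS pH 7.4, 0.01% Tween-20, then with compounds 30 min. AlphaScreen signal was read after streptavidin donor/nickel chelate acceptor beads (10 ug/mL final).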

[9] = Quantitative high throughput screen for delayed death inhibitors of the malarial parasite plastid, 48 hour incubation (AID 488752); details: Plasmodium falciparum growth; series mostly up to 28.7 µM; further: nearly all actives have a fitted effect of over 65% in size
Procedure, shortened: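 Erythrocytes infected with P. falciparum carrying an integrated firefly luciferase reporter (2% hematocrit, 0.1% parasitemia final) were exposed to compounds in RPMI 1640/0.5% Albumax for 48 h at 37 C, 5% CO2. Growth inhibition was scored as reduced luminescence.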

Measured: Potency

Sequence of Flap endonuclease 1 (Homo sapiens) (P39748 whole entry, looked up): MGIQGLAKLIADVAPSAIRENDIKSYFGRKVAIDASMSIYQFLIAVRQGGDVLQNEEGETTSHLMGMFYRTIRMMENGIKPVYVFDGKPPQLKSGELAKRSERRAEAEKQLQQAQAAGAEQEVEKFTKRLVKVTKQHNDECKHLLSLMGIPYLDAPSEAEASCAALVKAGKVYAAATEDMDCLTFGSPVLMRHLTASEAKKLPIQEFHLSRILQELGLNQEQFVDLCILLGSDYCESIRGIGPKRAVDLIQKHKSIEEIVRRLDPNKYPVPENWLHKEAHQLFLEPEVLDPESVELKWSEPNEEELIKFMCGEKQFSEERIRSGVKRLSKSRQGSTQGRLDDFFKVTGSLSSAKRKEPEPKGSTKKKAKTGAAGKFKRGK
Sequence of Beta-2 adrenergic receptor (Homo sapiens) (P07550 whole entry, looked up): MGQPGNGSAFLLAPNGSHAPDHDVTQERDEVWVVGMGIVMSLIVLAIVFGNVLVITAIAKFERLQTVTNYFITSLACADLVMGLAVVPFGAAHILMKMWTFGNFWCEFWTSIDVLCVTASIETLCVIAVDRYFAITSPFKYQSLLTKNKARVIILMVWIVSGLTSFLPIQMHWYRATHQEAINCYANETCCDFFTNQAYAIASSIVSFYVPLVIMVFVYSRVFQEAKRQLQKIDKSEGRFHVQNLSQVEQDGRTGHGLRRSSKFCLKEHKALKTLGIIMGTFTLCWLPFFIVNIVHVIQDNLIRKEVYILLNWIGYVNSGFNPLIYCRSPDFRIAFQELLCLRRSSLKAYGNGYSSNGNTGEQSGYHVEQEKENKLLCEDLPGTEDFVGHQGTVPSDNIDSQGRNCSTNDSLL
Sequence of Chromobox protein homolog 1 (Homo sapiens) (P83916 whole entry, looked up): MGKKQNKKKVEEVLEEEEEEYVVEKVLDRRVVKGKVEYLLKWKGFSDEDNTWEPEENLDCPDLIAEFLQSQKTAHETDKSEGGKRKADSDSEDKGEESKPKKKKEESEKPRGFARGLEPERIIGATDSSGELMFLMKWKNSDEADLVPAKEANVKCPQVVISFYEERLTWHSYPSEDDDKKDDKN
Sequence of M-phase phosphoprotein 8 (Homo sapiens) (Q99549 whole entry, looked up): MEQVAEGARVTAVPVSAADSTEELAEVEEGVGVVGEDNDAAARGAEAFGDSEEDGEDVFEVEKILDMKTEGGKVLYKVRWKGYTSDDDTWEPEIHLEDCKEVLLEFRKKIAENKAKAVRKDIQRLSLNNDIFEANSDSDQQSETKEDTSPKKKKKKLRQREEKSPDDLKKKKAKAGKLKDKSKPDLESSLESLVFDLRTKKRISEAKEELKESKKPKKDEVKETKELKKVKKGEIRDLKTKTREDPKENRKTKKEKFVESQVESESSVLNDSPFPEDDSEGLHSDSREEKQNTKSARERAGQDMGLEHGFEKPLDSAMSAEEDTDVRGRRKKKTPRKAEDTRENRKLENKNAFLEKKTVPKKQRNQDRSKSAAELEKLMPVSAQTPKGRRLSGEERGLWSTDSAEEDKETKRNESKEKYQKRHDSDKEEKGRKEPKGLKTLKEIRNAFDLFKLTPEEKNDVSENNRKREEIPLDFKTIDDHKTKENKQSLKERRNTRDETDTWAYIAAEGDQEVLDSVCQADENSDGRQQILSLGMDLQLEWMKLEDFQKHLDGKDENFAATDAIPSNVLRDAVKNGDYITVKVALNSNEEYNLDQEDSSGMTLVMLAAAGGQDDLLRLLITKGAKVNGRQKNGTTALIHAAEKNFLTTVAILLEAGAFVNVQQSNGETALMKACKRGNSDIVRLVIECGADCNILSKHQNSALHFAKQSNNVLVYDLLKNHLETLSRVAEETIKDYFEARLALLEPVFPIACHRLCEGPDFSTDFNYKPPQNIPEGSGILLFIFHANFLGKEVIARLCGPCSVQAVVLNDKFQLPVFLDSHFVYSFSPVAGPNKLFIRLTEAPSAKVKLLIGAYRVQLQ
Sequence of Thioredoxin reductase 1, cytoplasmic (Rattus norvegicus) (O89049 whole entry, looked up): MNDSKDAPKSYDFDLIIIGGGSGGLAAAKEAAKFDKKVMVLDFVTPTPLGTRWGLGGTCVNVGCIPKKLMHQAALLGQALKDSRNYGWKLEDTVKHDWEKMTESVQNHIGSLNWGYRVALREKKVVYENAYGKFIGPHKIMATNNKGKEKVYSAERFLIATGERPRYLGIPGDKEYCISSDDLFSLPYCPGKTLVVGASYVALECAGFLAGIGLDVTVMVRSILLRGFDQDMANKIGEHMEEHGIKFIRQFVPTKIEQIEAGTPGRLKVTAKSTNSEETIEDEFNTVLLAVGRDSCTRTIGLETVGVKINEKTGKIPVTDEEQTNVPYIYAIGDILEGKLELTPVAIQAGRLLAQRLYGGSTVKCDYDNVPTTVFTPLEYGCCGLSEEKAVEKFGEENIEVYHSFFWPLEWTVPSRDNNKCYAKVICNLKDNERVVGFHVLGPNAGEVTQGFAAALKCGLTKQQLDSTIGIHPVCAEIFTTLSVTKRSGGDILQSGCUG
Sequence of Methanococcus maripaludis chaperonin (MmCpn) (Q6LX38 1-543): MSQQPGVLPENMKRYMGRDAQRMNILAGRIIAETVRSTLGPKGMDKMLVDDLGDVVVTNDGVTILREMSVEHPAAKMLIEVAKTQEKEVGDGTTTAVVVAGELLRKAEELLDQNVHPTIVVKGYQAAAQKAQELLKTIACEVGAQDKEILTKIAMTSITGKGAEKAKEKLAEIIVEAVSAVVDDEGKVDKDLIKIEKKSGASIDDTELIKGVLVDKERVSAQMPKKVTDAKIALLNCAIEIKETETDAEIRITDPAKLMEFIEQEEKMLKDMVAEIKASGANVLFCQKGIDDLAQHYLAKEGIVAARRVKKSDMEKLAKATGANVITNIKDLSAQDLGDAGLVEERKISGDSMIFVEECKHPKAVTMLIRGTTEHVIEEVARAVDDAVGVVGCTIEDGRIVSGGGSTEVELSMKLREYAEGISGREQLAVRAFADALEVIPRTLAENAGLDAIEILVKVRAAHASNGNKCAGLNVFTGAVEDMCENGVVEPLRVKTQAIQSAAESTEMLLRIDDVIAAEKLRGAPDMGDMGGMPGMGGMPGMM

Nc1ccc(-c2ccc3ccccc3n2)cc1
inactive: [1] | [2] | [3] | [4] | [5]

CCSC(=N)N
inactive: [1] | [6] | [3] | [4] | [5] | [7]

NC(=O)c1cc[n+](CC2=C(C(=O)O)N3C(=O)[C@@H](NC(=O)[C@@H](c4ccccc4)S(=O)(=O)[O-])[C@H]3SC2)cc1
inactive: [1] | [6] | [2] | [4] | [5] | [7]

CC(O)C(O)[C@H]1CNc2nc(N)[nH]c(=O)c2N1 (some centres not stated)
inactive: [1] | [2] | [3] | [4] | [5] | [8] | [7]

CC(C)(CO)Cc1cc(C(C)(C)C)c(O)c(C(C)(C)C)c1
inactive: [1] | [6] | [3] | [4] | [5] | [7]

COc1cc2c(CCNC(C)=O)c[nH]c2cc1O
inactive: [1] | [2] | [3] | [4] | [5] | [8]

CCCc1c(-c2ccc(O)cc2)nn(-c2ccc(O)cc2)c1-c1ccc(O)cc1
inactive: [1] | [9] | [2] | [3] | [4] | [5]

O=[N+]([O-])c1cccc2cn[nH]c12
inactive: [1] | [6] | [4] | [5] | [8] | [7]

Cc1ccccc1/C=C/C1=NCCN1
inactive: [1] | [9] | [4] | [5] | [8]

Cn1c(=O)c2c(nc(/C=C/c3cccc(Cl)c3)n2C)n(C)c1=O
inactive: [1] | [6] | [3] | [5] | [8] | [7]

C=CCn1c(=O)c2c(nc(-c3ccc(S(=O)(=O)O)cc3)n2C)n(C)c1=O
inactive: [1] | [6] | [2] | [3] | [5] | [7]

N[C@@H](CCC(=O)N[C@H](CSN=O)C(=O)NCC(=O)O)C(=O)O
inactive: [1] | [9] | [2] | [3] | [4] | [5] | [7]
